ABHD5-PLIN5 inh: ABHD5-PLIN5 interaction inhibitors, primary screen, cell lysate, split luciferase complementation, luminescence. Perilipin-5 (Homo sapiens) + 1-acylglycerol-3-phosphate O-acyltransferase ABHD5 (Homo …. Split G. princeps luciferase complementation, 4 h. inhibition, % at 4 µM. 360,000 tested, 0.78% active. AID 602281, 2012;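 active means inhibition above the mean inhibition across every tested compound plus 3 SD, cut at about 22% in these data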;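 further: 0% = DMSO only wells and the 100% control is not disclosed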
HIF-2a block: HIF-2a reporter inhibitors, primary screen, luminescence, 786-0 RCC cells. 360,000 tested, 0.72% active. inhibition, % at 18.8 µM. 786-0 RCC cells HIF-2a reporter, luciferase luminescence, overnight;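 active means inhibition of the luminescence signal of 40% or more relative to plate controls, in a single-dose primary screen at 18.75 µM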
Mdm2 MdmX PPI: inhibitors of human Mdm2-MdmX association, primary screen, cell-based, luminescence, split luciferase, SaOS-2, uHTS. Protein Mdm4 (Homo sapiens) + E3 ubiquitin-protein ligase Mdm2 (Homo sapiens), …. SaOS-2 split-luciferase Mdm2/MdmX complementation. inhibition, % at 8 µM. 330,000 tested, 3% active. AID 485346, 2010;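 active means inhibition of at least 50% at 8 µM in the primary screen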
Peg3 prom inh: Peg3 promoter-driven luciferase inhibitors, primary screen, cell-based, HeLa, luciferase luminescence. HeLa PEG-Prom luciferase reporter, overnight. inhibition, % at 20 µM. 360,000 tested, 1.7% active. AID 588405, 2011;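 active means inhibition of at least 50% at 20 µM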
CF NFkB inh: inhibitors of PAF-induced NF-kB signaling, primary screen, cell-based, GFP fluorescence, uHTS. 360,000 tested, 0.86% active. KKLEB NF-kB-GFP reporter, GFP fluorescence overnight. inhibition, % at 5 µM;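 active means at least 50% inhibition at 5 µM, scaled per plate between neutral and stimulator controls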;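 further: PAF is a Pseudomonas aeruginosa culture filtrate used as stimulus; plate controls were PAF-stimulated DMSO wells for no effect and unstimulated DMSO wells for full effect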
KKLEB tox: cytotoxicity in KKLEB CF airway cells, primary screen, cytotoxicity control for CF NF-kB inhibitor project, cell-based, uHTS, fluorescence assay plates. activity change (cytotoxicity), % at 5 µM. 360,000 tested, 0.36% active. KKLEB CF airway cells viability, ATPlite luminescence, overnight; stronger effect = lower value; cells stimulated with P. aeruginosa culture filtrate;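 active means corrected activity change at or below -50% at 5 µM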
An asterisk follows results filed as active. In the library only some 4.6% were active in any assay of this set; here they are far more common.

For CC(=O)c1ccc2noc(-c3cccc(F)c3)c2c1 the results were ABHD5-PLIN5 inh 22*, HIF-2a block -15, Mdm2 MdmX PPI 4, Peg3 prom inh -9, CF NFkB inh -6 and KKLEB tox -5.
For FC(F)(F)c1cc(Cl)c2nc(-c3ccco3)c(Cc3ccccc3C(F)(F)F)n2c1 the results were ABHD5-PLIN5 inh 51* and HIF-2a block 21.
For O=C(CN(c1ccc(Cl)cc1)S(=O)(=O)c1ccc(Cl)c([N+](=O)[O-])c1)NCCc1ccc(F)cc1 the results were ABHD5-PLIN5 inh 2, HIF-2a block 28, Mdm2 MdmX PPI 9, Peg3 prom inh 95*, CF NFkB inh -5 and KKLEB tox -3.
`COc1cc(-c2cc(NC=O)c3ncc(-c4ccccc4)n3c2)cc(OC)c1OC` gave ABHD5-PLIN5 inh -4, HIF-2a block -66, Peg3 prom inh 51*, CF NFkB inh 3 and KKLEB tox -14.
For Cc1ccc2ncnc(Nc3ccccc3)c2c1 the results were ABHD5-PLIN5 inh -2, HIF-2a block -15, Mdm2 MdmX PPI 33, Peg3 prom inh -6, CF NFkB inh 28 and KKLEB tox -15.
`CC(NC1=CC(=O)c2cccnc2C1=O)C(O)c1ccccc1` (stereo not drawn) gave ABHD5-PLIN5 inh 0, HIF-2a block 19, Peg3 prom inh 28, CF NFkB inh 80* and KKLEB tox -32.
CC(=O)OC1(C(C)=O)CCC2C3CC(C(F)(F)F)C4=CC(=O)CCC4(C)C3CCC21C (stereo not drawn) was read as ABHD5-PLIN5 inh 3, HIF-2a block 5, Peg3 prom inh -29, CF NFkB inh 19 and KKLEB tox -5.
`C/C=N/NC(=O)c1cc(Br)ccc1O` gave ABHD5-PLIN5 inh 3, HIF-2a block 9, Mdm2 MdmX PPI -1, Peg3 prom inh -14, CF NFkB inh 20 and KKLEB tox -4.
`Clc1cccc(CN2CCc3c([nH]c4ccccc34)C2)c1` gave ABHD5-PLIN5 inh 4, HIF-2a block 28, Mdm2 MdmX PPI 34, Peg3 prom inh 60*, CF NFkB inh -10 and KKLEB tox -26.
For Nc1ccc(C(=O)NN2C(=O)[C@H](Cl)C2c2ccc(Cl)cc2)cc1 (stereo partly drawn) the results were ABHD5-PLIN5 inh -3, HIF-2a block 11, Peg3 prom inh 102*, CF NFkB inh 91* and KKLEB tox -79*.
C=C/C(C)=C/CC1C(=C)CCC2C(C)(C(=O)O)CCCC12C (stereo not drawn) was read as ABHD5-PLIN5 inh -13, HIF-2a block 10, Mdm2 MdmX PPI 25, Peg3 prom inh 7, CF NFkB inh -6 and KKLEB tox 3.
For COc1ccc2c(Cl)c(C(=O)N/N=C/c3ccc4c(c3)OCO4)sc2c1 the results were ABHD5-PLIN5 inh 0, HIF-2a block 1, Mdm2 MdmX PPI 20, Peg3 prom inh 51*, CF NFkB inh 22 and KKLEB tox -12.
Screening O=C1CC(c2cccnc2)c2cc3c(cc2N1)OCO3 (stereo not drawn) returned ABHD5-PLIN5 inh -3, HIF-2a block -6, Mdm2 MdmX PPI -22, Peg3 prom inh 3, CF NFkB inh -17 and KKLEB tox -1.
Screening O=C(CNc1cccc(C(F)(F)F)c1)N/N=C/c1ccccc1C(=O)O returned ABHD5-PLIN5 inh 3, HIF-2a block 11, Mdm2 MdmX PPI -4, Peg3 prom inh 16, CF NFkB inh -4 and KKLEB tox -4.
For CC1(C(=O)NS(=O)(=O)c2ccc(Cl)cc2)CCN1C(=O)Cc1cccs1 (stereo not drawn) the results were ABHD5-PLIN5 inh 9, HIF-2a block 7, Peg3 prom inh 4, CF NFkB inh -7 and KKLEB tox 2.
For O=C(Nc1cccc(O)c1)C(Cc1ccccc1)N1C(=O)c2cccc3cccc(c23)C1=O (stereo not drawn) the results were ABHD5-PLIN5 inh 20, HIF-2a block 23, Mdm2 MdmX PPI 11, Peg3 prom inh 66*, CF NFkB inh 24 and KKLEB tox -22.
Cc1cc(NCCCCCCCNc2cc(C)nc3cc([N+](=O)[O-])ccc23)c2ccc([N+](=O)[O-])cc2n1 was read as ABHD5-PLIN5 inh -8, HIF-2a block 33, Peg3 prom inh 102*, CF NFkB inh 7 and KKLEB tox 11.
`CCCc1nc(SCC(=O)Nc2nnc(CC)s2)c2c(=O)n(C)c(=O)n(C)c2n1` gave ABHD5-PLIN5 inh -6, HIF-2a block 14, Mdm2 MdmX PPI 46, Peg3 prom inh 23, CF NFkB inh -26 and KKLEB tox 18.
Screening COc1ccc(C(C)(C)C)cc1NC(=O)CCCN1C(=O)NC(C)(C)C1=O returned ABHD5-PLIN5 inh -2, HIF-2a block -5, Mdm2 MdmX PPI -31, Peg3 prom inh 1, CF NFkB inh -3 and KKLEB tox 10.
CCOC(=O)c1c(N2C(=O)C3C4C=CC(O4)C3C2=O)sc2c1CCCC2 (stereo not drawn) was read as ABHD5-PLIN5 inh 15, HIF-2a block 10, Mdm2 MdmX PPI 13, Peg3 prom inh 51*, CF NFkB inh 23 and KKLEB tox -13.
Screening CCn1nnc(NC(=O)c2ccc([N+](=O)[O-])o2)n1 returned ABHD5-PLIN5 inh -1, HIF-2a block -29, Mdm2 MdmX PPI -5, Peg3 prom inh 25, CF NFkB inh 68* and KKLEB tox 0.
For Cc1c(Br)cccc1NC(=O)C1(C)CCN1C(C)C (stereo not drawn) the results were ABHD5-PLIN5 inh 2, HIF-2a block 4, Peg3 prom inh 12, CF NFkB inh -21 and KKLEB tox 16.
CC1=CN2C(=N)/C(=C/c3ccc([N+](=O)[O-])o3)C(=O)N=C2S1 was read as ABHD5-PLIN5 inh 6, HIF-2a block 67*, Peg3 prom inh 107*, CF NFkB inh 51* and KKLEB tox -49.
`C=C(C)CNC(=S)NNC(=O)CCn1c2cc(Cl)ccc2c2ccc(Cl)cc21` gave ABHD5-PLIN5 inh 4, HIF-2a block -13, Mdm2 MdmX PPI 13, Peg3 prom inh 20, CF NFkB inh 0 and KKLEB tox 6.
Screening COC(=O)Cn1c(=NC(=O)c2cc(-c3cccs3)nc3ccccc23)sc2cc(S(N)(=O)=O)ccc21 returned ABHD5-PLIN5 inh 26*, HIF-2a block -23, Mdm2 MdmX PPI 32, Peg3 prom inh 16, CF NFkB inh -26 and KKLEB tox 18.

Assay outcomes as filed in PubChem.
